HP1b chromo inh – HTS for Inhibitors of HP1-beta Chromodomain Interactions with Methylated Histone Tails; Chromobox protein homolog 1 (Homo sapiens), P83916; 390,000 tested, 0.56% active; AID 540317, 2011; AlphaScreen HP1-beta / biotin-H3K9me3 peptide binding; Potency, µM (top dose mostly 114 µM), without a hit: at the highest dose activity change, negative = inhibition, most hits filed as inhibitors; further: nearly all actives have a fitted effect of over 70% in size
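AlphaScreen: HP1-beta (50 nM) preformed 30 min with biotin-H3(1-18)K9me3 peptide (50 nM) in PBS pH 7.4, 0.01% Tween-20. Compound added for 30 min at RT, then streptavidin donor/nickel chelate acceptor beads (10 ug/mL) for 30 min.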
JMJD2A Tudor inh – qHTS Assay for Inhibitors of JMJD2A-Tudor Domain; AlphaScreen JMJD2A-Tudor / H3K4me3 peptide binding; Potency, µM (titrated, usually from 114 µM), for the others: at the highest dose activity change, negative = inhibition, most hits filed as inhibitors; 390,000 tested, 4.4% active; further: on the % scale 0 is the no-effect control and ±100 the full control effect; nearly all actives have a fitted effect of over 50% in size
PLK1 PBD block – qHTS for Inhibitors of PLK1-PDB (polo-like kinase 1 - polo-box domain): Primary Screen | Plk1 PBD binding of FITC phosphopeptide, fluorescence polarization | 360,000 tested, 2.8% active | Serine/threonine-protein kinase PLK1 (Homo sapiens), P53350 | Potency, µM, for inactives: max response, negative = inhibition, actives largely listed as inhibitors; further: series mostly up to about 57 µM; on the % scale 0 is the no-effect control and ±100 the full control effect; nearly all actives have a fitted effect of over 65% in size
VDR inhibitor – Inhibitors of the vitamin D receptor (VDR): qHTS; VDR-SRC2-3 peptide fluorescence polarization, 2 h; Vitamin D3 receptor (Homo sapiens), P11473; Potency, µM, for the others: max response, negative = inhibition, usual class: inhibitors; 400,000 tested, 0.93% active; further: on the % scale 0 is the no-effect control and ±100 the full control effect
Target sequence (P11473 whole entry, looked up): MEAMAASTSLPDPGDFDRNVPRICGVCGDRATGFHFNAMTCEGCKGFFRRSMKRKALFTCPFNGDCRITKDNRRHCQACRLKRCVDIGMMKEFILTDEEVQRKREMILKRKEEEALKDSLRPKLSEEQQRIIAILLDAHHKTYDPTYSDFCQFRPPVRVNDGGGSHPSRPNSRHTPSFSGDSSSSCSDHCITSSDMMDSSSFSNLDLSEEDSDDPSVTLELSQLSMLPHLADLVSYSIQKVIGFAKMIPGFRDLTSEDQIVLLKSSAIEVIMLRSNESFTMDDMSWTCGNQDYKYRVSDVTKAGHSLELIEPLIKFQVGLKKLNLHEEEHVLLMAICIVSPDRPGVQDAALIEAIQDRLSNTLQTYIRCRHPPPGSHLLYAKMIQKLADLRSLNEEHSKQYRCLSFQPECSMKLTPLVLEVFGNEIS
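Compounds are added to VDR with labelled SRC2-3 coactivator peptide and held 2 h at room temperature. Inhibition of the VDR–peptide interaction is then read as a change in fluorescence polarization.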
BAZ2B inh – qHTS Assay for Inhibitors of BAZ2B; Bromodomain adjacent to zinc finger domain protein 2B (Homo sapiens), Q9UIF8; AlphaScreen BAZ2B-H3K14Ac peptide displacement; Potency, µM (doses to about 114 µM), for the others: top-dose activity change, negative = inhibition, usual class: inhibitors; 360,000 tested, 4.4% active; AID 504333, 2011; further: on the % scale 0 is the no-effect control and ±100 the full control effect; nearly all actives have a fitted effect of over 60% in size
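BAZ2B 50 nM plus b-H3(5-23)K14Ac 50 nM, PBS pH 7.4/0.01% Tween-20, 30 min RT; compound added (max 110 uM), 30 min RT; streptavidin donor/Ni-chelate acceptor beads 10 ug/mL final, 20 min dark; AlphaScreen read.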
G9a inh – qHTS Assay for Inhibitors of Histone Lysine Methyltransferase G9a; Histone-lysine N-methyltransferase EHMT2 (Homo sapiens), Q96KQ7; G9a H3K9 monomethylation, AlphaScreen, 2 h; Potency, µM (doses to about 102 µM), for inactives: at the highest dose activity, negative = inhibition, actives largely listed as inhibitors; 350,000 tested, 8.8% active; AID 504332, 2011; further: on the % scale 0 is the no-effect control and ±100 the full control effect; nearly all actives have a fitted effect of over 75% in size
Target sequence (Q96KQ7 913-1193 limits assumed): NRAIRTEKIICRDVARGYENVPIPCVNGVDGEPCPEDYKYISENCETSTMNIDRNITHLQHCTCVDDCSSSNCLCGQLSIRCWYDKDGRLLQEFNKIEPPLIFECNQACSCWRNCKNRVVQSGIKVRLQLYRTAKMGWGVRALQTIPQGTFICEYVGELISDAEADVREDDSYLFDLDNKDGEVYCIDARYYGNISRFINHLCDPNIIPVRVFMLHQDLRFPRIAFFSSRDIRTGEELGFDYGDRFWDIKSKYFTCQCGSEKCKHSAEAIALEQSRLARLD
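Signal arises when biotinylated H3K9 peptide, once monomethylated, bridges streptavidin donor and antibody-captured acceptor beads. Enzyme at 20 nM was preincubated 15 min with test compounds; peptide 500 nM and SAM 20 uM then reacted for 2 h.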
Numbers without * were called inactive; ? = inconclusive; / = no result given; ! = not confirmed by another sample; [ ] = dose if it differs, or a comment. Only some compounds are listed: those with a hit (about 11% of all), similar ones and a draw of the others. The call rests on the fitted dose curve; in most records, active means well fitted curve in the direction sought with a large enough effect; inconclusive means small, poorly fitted or top-dose-only effect, or another doubt; inactive means no such curve, though single readings can be large; an effect the other way counts as inactive or inconclusive. Potency means the concentration at half of the fitted maximal effect.

SMILES | HP1b chromo inh | JMJD2A Tudor inh | PLK1 PBD block | VDR inhibitor | BAZ2B inh | G9a inh
COC(=O)c1ccc(N2NC(=O)/C(=C/c3cc(OC)c(OC)c(OC)c3)C2=O)cc1 | 19.4% | -10.3% | 8.44µM* | 70.8µM* | -30.5% | -12.2%[2.33 µM]
O=C(Nc1cccc([N+](=O)[O-])c1)N1CCN(c2ccccc2)CC1 | 2.8% | -27.5% | 1.0% | -6.3% | ? | /
CC1(C)N(O)CC(c2cccs2)=[N+]1[O-] | -23.4% | 28.2µM* | -5.6% | 5.3% | 50.1µM* | -36.3%[12.7 µM]
Cc1ccc(Nc2cccccc2=O)cc1 | -23.9% | ? | 9.47µM* | -9.1% | -10.8% | -11.2%
CN1C(=O)/C(=C/C=C2\SCCN2C)SC1=S | / | / | / | / | -9.9% | 8.91µM*
Cc1cnc(NC2=NCCC2)s1 | 4.8% | ? | -2.9% | -4.2% | -32.0% | 11.2µM*
C=CCNC(=S)/N=c1/ccccn1CCC | 21.7% | -5.7% | -22.2% | ? | -7.0% | -9.4%[12.7 µM]
Cc1ccccc1N1CC(C(=O)Nc2ccc(S(=O)(=O)NCC3CCCO3)cc2)CC1=O (stereo unspecified) | 6.2% | 89.1µM* | ? | -15.5% | -0.3% | -3.1%
O=S(=O)(c1ccc(Br)cc1)N1CCn2cccc2C1c1ccc(Br)cc1 (stereo unspecified) | 9.4% | -16.6% | / | 2.0% | -10.6% | -19.3%[59 µM]
CN(C)S(=O)(=O)c1cccc(-c2nnc(SCC(=O)NCCCCCC(=O)O)n2-c2ccc(F)cc2)c1 | 46.8% | ? | -19.3% | -3.4% | -7.1% | 15.8µM*
O=C(CN1CCN(S(=O)(=O)c2ccc(Br)cc2)CC1)N/N=C/c1ccc(Br)s1 | -5.5% | -35.3% | 23.8µM* | -1.1% | ? | 3.0%[59 µM]
Cc1ccc(S(=O)(=O)c2nc(-c3ccccc3Cl)oc2N2CCCCCC2)cc1 | ? | -33.2% | / | -3.4% | ? | 7.08µM*
COc1ccccc1CNCc1ccc(OC)c(OC)c1OC | ? | 14.1µM* | -1.6% | 3.4% | 79.4µM* | 10µM*
Cc1ccc(S(=O)(=O)Nc2nc3ccc(N)cc3s2)cc1 | -0.9% | -28.0% | -12.2% | -4.7% | -23.3% | 14.0%[59 µM]
Cc1ccc(S(=O)(=O)c2nnn3c2nc(Nc2ccc(C(C)C)cc2)c2sccc23)cc1C | 34.7% | 3.7% | / | 0.5% | 2.6% | -3.2%[59 µM]
CN(C)CCCN(C(=O)c1ccc(S(=O)(=O)N(C)C2CCCCC2)cc1)c1nc2ccc(F)cc2s1 | -9.9% | ? | -5.5% | -4.7% | ? | 44.7µM*
COc1ccc(C(=O)O)cc1S(=O)(=O)N(C)CCc1ccccn1 | 12.2% | -1.7% | -5.5% | 0.5% | -3.8% | -37.1%
CC(=O)Nc1ccc(NC(=S)Nc2ccc(F)cc2)cc1 | 17.3% | -11.2% | -10.2% | 11.8% | -12.6% | 2.2%
CCOc1ccc(/C=C2\SC(=S)N(CCC(=O)N(CCO)c3ccccc3)C2=O)cc1 | -25.4% | ? | 0.7% | -4.8% | ? | 15.8µM*
COc1ccccc1NC(=O)C(C/C=C(/C)Cl)C(C)=O (stereo unspecified) | -10.3% | 12.2%[11.4 µM] | 29.9µM* | 14.5% | 4.5% | 17.6%[59 µM]
Cc1c(Cl)ccc2c1NC(=O)[C@]21N[C@@H](CCC(N)=O)[C@H]2C(=O)N(c3ccc(F)cc3)C(=O)[C@H]21 | 47.0% | -7.9% | -3.2% | 6.0% | 2.8% | 14.1µM*
Cc1nc(CCNC(=O)CC2C(=O)NCCN2Cc2ccccc2F)sc1C (stereo unspecified) | -2.9% | 1.4% | -27.4% | 8.7% | -13.7% | 44.7µM*
CN(/N=C\c1ccc(O)c(O)c1)c1nc(-c2ccccc2)cc(-c2ccccc2)n1 | ? | ? | -0.5% | -3.1% | 39.8µM* | 39.8µM*
Cc1cccc(C)c1NC(=S)/C(=C(\[O-])c1cccs1)[n+]1ccccc1 | 37.0% | -30.7% | -14.3% | -12.9% | 0.4% | 7.94µM*
Fc1ccc(-[n+]2nc(Nc3ccccc3)sc2-c2c3ccccc3cc3ccccc23)cc1 | ? | 15.8µM* | -6.9% | -19.1% | 5.01µM* | 11.2µM*
SMILES | HP1b chromo inh | JMJD2A Tudor inh | PLK1 PBD block | VDR inhibitor | BAZ2B inh | G9a inh
COC(=O)CN1C(=O)Nc2ccc(Br)cc2C1c1ccccc1Cl (stereo unspecified) | 18.5% | -16.6% | 0.6% | -2.6% | 3.9% | 70.8µM*
C[C@H]1CNC(=O)C(=O)N1C[C@H](Cc1ccc(O)cc1)NC(=O)CC12CC3CC(CC(C3)C1)C2 | 29.8% | -14.0% | -9.9% | 19.5% | -2.4% | 70.8µM*
CN1CCN(/N=C/c2nc(-c3ccc(Cl)cc3)n3ccccc23)CC1 | -18.6% | ? | -21.7% | -18.1% | 50.1µM* | 15.8µM*
O=C(O)CN1C(=O)/C(=C/c2ccc(SCc3ccccc3)o2)SC1=S | ? | 56.2µM* | 9.8% | ? | 25.1µM* | 17.8µM*
O=C(CSc1nnc(-c2ccccn2)n1Cc1ccco1)c1ccc(-c2ccccc2)cc1 | 4.7% | -30.6% | -24.0% | ? | -3.9% | 44.7µM*
CCN1CCN(c2csc3ccc(Br)cc3c2=O)CC1 | 29.8%[57 µM] | -14.1% | / | 11.1% | -20.2% | ?
COc1cc(/C=C2\SC(=S)N(CCC(=O)Nc3ccc(O)cc3)C2=O)cc(OC)c1OC | -4.3% | 22.4µM* | 29.9µM* | -21.3% | -0.1% | 1.3%
COc1ccccc1-c1ccc([C@@H]2C[C@H]3[C@H](CON3C)CN2C(=O)c2ccc(-c3ccccc3)cc2)cc1 | / | / | -12.6% | / | / | /
CC(CCc1ccccc1)NS(=O)(=O)c1ccc(Cl)c(C(=O)O)c1 (stereo unspecified) | 9.3% | ? | 23.8µM* | ? | -11.8% | ?
CCCCn1nnnc1SCC(=O)c1cc(Cl)ccc1OC | 62.5% | 34.3% | -7.9% | -19.0% | 18.2% | 64.9%
Fc1ccccc1NC(=S)Nn1cnnc1 | -20.7% | 50.1µM* | 6.7µM* | ? | -24.1% | 3.98µM*
Fc1ccc(Br)cc1C1C=C(c2ccc(Br)s2)Nc2ncnn21 (stereo unspecified) | 18.8% | ? | -4.9% | 0.0% | ? | 10µM*
COc1ccc2[nH]c3c(c2c1)CCNC3c1ccc([N+](=O)[O-])o1 (stereo unspecified) | -8.8% | 50.1µM* | ? | ? | ? | 31.6µM*
CCOC(=O)c1c(NC(=O)C(C)Oc2ccc(Cl)c(C)c2)sc2c1CCCC2 (stereo unspecified) | -23.3% | -7.5% | / | 79.4µM* | -34.3% | 3.16µM*
O=C(Cn1cc(CNC(=O)c2ccccc2)nn1)Nc1cc(C(F)(F)F)ccc1Cl | / | -19.9% | / | / | / | /
Cc1ccc(N2CC(C(=O)Nc3nnc(SCc4ccccn4)s3)CC2=O)cc1 (stereo unspecified) | 30.3% | -13.2% | -6.0% | -4.2% | -4.2% | 44.7µM*
O=C(Nc1ccccc1Cl)C1CCCN(S(=O)(=O)c2ccc(-n3cnnn3)cc2)C1 (stereo unspecified) | 20.1% | -5.0% | -4.9% | -2.1% | 2.9% | 13.4%[59 µM]
CC1CCCCN1C(=S)NCc1ccco1 (stereo unspecified) | 11.2% | -12.0% | -14.8% | 3.8% | -4.8% | ?
Cc1[nH]c2ccc(-c3n[nH]c(=S)n3C)cc2c1C | ? | 4.47µM* | -13.1% | -4.3% | ? | 3.98µM*

Screening data: PubChem BioAssay, National Center for Advancing Translational Sciences (NCATS)
